# Inconclusive results are not listed. Entries that show only a call come without a potency. Calls of active or inactive are those of the source. Calls come from the whole dose curve; as a rule, active = well fitted cell-killing curve with a large enough effect; inconclusive = small, poorly fitted or top-dose-only effect, or effect the other way; inactive = no such curve, though single readings can be large or run the other way.
# Experiment: Quantitative High-Throughput drug screen in 47 multiple myeloma cell lines against the NCATS MIPE library collection: XG1_PLB cell viability assay (AID 1919866); note: nearly all actives have a fitted effect of over 35% in size
# Conditions: CellTiter-Glo ATP, 48 h; series mostly up to 45.8 µM
# Text: PI: Beverly A. Mock Ph.D.
# Laboratory of Cancer Biology and Genetics,
# Center for Cancer Research, National Cancer Institute,
# National Institute of Health, Bethesda, Maryland
# Drug resistance and disease progression are common in multiple myeloma (MM) patients, underscoring the need for new therapeutic combinations. […] We hypothesized that effective combinations would reduce MYC expression and enhance p16 activity. […] These preclinical data identify potentially useful drug combinations for evaluation in drug-resistant MM and reveal potential mechanisms of combined drug sensitivity.
# Described herein is the primary MIPE qHTS used to cherrypick compounds. Validated compounds were then further tested for potential synergistic activiy.
# [1] Peat TJ, Gaikwad SM, Dubois W, Gyabaah-Kessie N, Zhang S, Gorjifard S, Phyo Z, Andres M, Hughitt VK, Simpson RM, Miller MA, Girvin AT, Taylor A, Williams D, D'Antonio N, Zhang Y, Rajagopalan A, Flietner E, Wilson K, Zhang X, Shinn P, Klumpp-Thomas C, McKnight C, Itkin Z, Chen L, Kazandijian D, Zhang J, Michalowski AM, Simmons JK, Keats J, Thomas CJ, Mock BA. Drug combinations identified by high-throughput screening promote cell cycle transition and upregulate Smad pathways in myeloma. Cancer Lett. 2023 Aug 1;568:216284. doi: 10.1016/j.canlet.2023.216284. Epub 2023 Jun 24. PMID: 37356470; PMCID: PMC10408729.
# SEQUENCE No. (e.g., 1, 2, 3, etc.); […] (e.g., Cells, Incubation, Reagent, etc.); VALUE and DESCRIPTION.
# 1; Cells; 5 uL; white, solid bottom 1536-well Greiner assay plate.
# 2; Compounds; 23 nL; Kalypsis pin tool (Wako USA) equipped with a 1536-well pin head to transfer to the assay plates.
# 3; Incubation; 48 hours; 37C incubation.
# 4; Reagent;5uL; CellTiter Glo (Promega).
# 5; Detector; 425V; Luminescence; Viewlux PerkinElmer.
# NOTES (numbers refer to Sequence numbers above)
# 1. The cell-based screening methods employed in this study were like those previously published. Briefly, the corresponding myeloma cell lines were screened in 1,536-well plates with 500 cells, 5-uL per well for inhibition of cell viability (assessed by measuring ATP levels with CellTiterGlo).
# 2. NCATS MIPE 4.0 library of approved and investigational drugs were added using the Kalypsis pin tool. Wells treated with DMSO only for 100% viability and media only for 0% viability were used as controls.
# 3. The assay plates were covered and incubated for 48 hours in a 37C, 5% CO2 incubator with controlled humidity.
# 4. After 48 hours, CellTilter-GloTM luminescent substrate mix (Promega) reagent was added to the assay plate and plates we incubated for 5 min at room temperature.
# 5. Signal was measured as median relative luminescence units on a ViewLux (PerkinElmer) multiplate reader.
# [1] Heske CM, Davis MI, Baumgart JT, Wilson K, Gormally MV, Chen L, Zhang X, Ceribelli M, Duveau DY, Guha R, Ferrer M, Arnaldez FI, Ji J, Tran HL, Zhang Y, Mendoza A, Helman LJ, Thomas CJ. Matrix Screen Identifies Synergistic Combination of PARP Inhibitors and Nicotinamide Phosphoribosyltransferase (NAMPT) Inhibitors in Ewing Sarcoma. Clin Cancer Res. 2017 Dec 1;23(23):7301-7311. doi: 10.1158/1078-0432.CCR-17-1121. Epub 2017 Sep 12. PMID: 28899971; PMCID: PMC6636827.
# Potency is the fitted concentration of half-maximal effect.
row,Structure (SMILES),Potency
1,O=C1NC(=O)[C@@H](c2cn3c4c(cccc24)CCC3)[C@H]1c1c[nH]c2ccccc12,0.0332 µM (active)
2,CCCc1nc(C(C)(C)O)c(C(=O)O)n1Cc1ccc(-c2ccccc2-c2nn[nH]n2)cc1,inactive
3,FC(F)c1nc2ccccc2n1-c1nc(N2CCOCC2)nc(N2CCOCC2)n1,0.209 µM (active)
4,Nc1nc(=O)n([C@H]2CSC(CO)O2)cc1F (stereo not given in full),inactive
5,CC(=O)O[C@H]1C[C@@H]2CC[C@H]3[C@H]4C[C@H]([N+]5(C)CCCCC5)[C@@H](OC(C)=O)[C@@]4(C)CC[C@@H]3[C@@]2(C)C[C@H]1[N+]1(C)CCCCC1,inactive
6,O=[N+]([O-])c1cn2c(n1)OC[C@@H](OCc1ccc(OC(F)(F)F)cc1)C2,inactive
7,N#CC(=C(O)c1ccc(Cl)cc1Cl)c1nc2cc(Cl)ccc2c(=O)[nH]1,inactive
8,CC(C)(O)Cn1c(NC(=O)c2ccc(-c3cn[nH]c3)s2)nc2cc(CN3CCOCC3)ccc21,0.743 µM (active)
9,CN1CCc2c(c3ccccc3n2Cc2ccc(C(=O)NO)cc2)C1,11.8 µM (active)
10,C=CC1=C(C(=O)O)N2C(=O)[C@@H](NC(=O)C(=NO)c3csc(N)n3)[C@H]2SC1,inactive
11,COc1cc2c(cc1O)CCC1C2CC[C@@]2(C)C1CC[C@@H]2O (stereo not given in full),0.662 µM (active)
12,N#CC(=C(N)Sc1ccc(N)cc1)c1ccccc1C(F)(F)F,2.96 µM (active)
13,Cc1cc(O)c2c(c1)C(=O)c1cccc(O)c1C2=O,inactive
14,Cn1cc(CNCC2CCN(c3ncc(C(=O)NO)cn3)CC2)c2ccccc21,0.0526 µM (active)
15,N#CNC(=NCCCCCCOc1ccc(Cl)cc1)Nc1ccncc1,inactive
16,CCc1ccc(C(=O)Nc2cc(CN3CCN(C)CC3)cc(C(F)(F)F)c2)cc1C#Cc1cnc2ccnn2c1,4.69 µM (active)
17,CN(C)CC[C@H](c1ccc(Cl)cc1)c1ccccn1,6.62 µM (active)
18,CN(C)c1ccc2cc(C(=O)N[C@@H](CCCN=C(N)CCl)C(=O)NCc3ccccc3)ccc2c1,1.18 µM (active)
19,C[C@H]1[C@@H](OC(=O)CCC(=O)O)O[C@@H]2O[C@@]3(C)CC[C@@H]4[C@H](C)CC[C@@H]1[C@@]24OO3,10.5 µM (active)
20,O=C(O)C(=O)Nc1cccc(C2=NN=N[N]2)c1,inactive

row,Structure (SMILES),Potency
1,CC(=O)SCC(Cc1ccccc1)C(=O)NCC(=O)OCc1ccccc1 (stereo not given),2.96 µM (active)
2,C[C@H](NC(=O)Cc1cc(F)cc(F)c1)C(=O)N[C@H](C(=O)OC(C)(C)C)c1ccccc1,inactive
3,CC1(C)CC(O)CC(C)(C)N1[O],inactive
4,COc1cc([C@@H]2c3cc4c(cc3[C@@H](O[C@@H]3O[C@@H]5CO[C@@H](c6cccs6)O[C@@H]5[C@H](O)[C@@H]3O)[C@H]3COC(=O)[C@H]23)OCO4)cc(OC)c1O,0.526 µM (active)
5,O=c1ccn([C@@H]2O[C@H](CO)[C@H](O)[C@@H]2F)c(=O)[nH]1,5.9 µM (active)
6,Oc1cc2c(cc1O)C1c3ccc(O)c(O)c3OCC1(O)C2 (stereo not given),inactive
7,CCCCCCCCCCCC(CC1OC(=O)C1CCCCCC)OC(=O)C(CC(C)C)NC=O (stereo not given),inactive
8,OC[C@@H](O)[C@@H](O)[C@H](O)[C@@H](O)CO,inactive
9,CC(=O)ON=C1C(c2c(O)[nH]c3cc(Br)ccc23)=Nc2ccccc21,1.66 µM (active)
10,O=C1c2cccc(O)c2C(=O)c2c(O)cc(CO)cc21,inactive
11,CC(=O)O[C@@]12CO[C@H]1C[C@H](O)[C@@]1(C)C(=O)[C@H](O)C3=C(C)[C@@H](OC(=O)C(O)[C@@H](NC(=O)OC(C)(C)C)c4ccccc4)C[C@@](O)([C@@H](OC(=O)c4ccccc4)[C@@H]21)C3(C)C (stereo not given in full),inactive
12,Cc1[nH]c(C=C2C(=O)Nc3ccccc32)c(C)c1CCC(=O)O,2.96 µM (active)
13,Cc1onc(-c2ccccc2)c1C(=O)N[C@@H]1C(=O)N2[C@@H](C(=O)O)C(C)(C)S[C@@H]12,inactive
14,CCCNS(=O)(=O)Nc1ncnc(OCCOc2ncc(Br)cn2)c1-c1ccc(Br)cc1,inactive
15,CN(C)c1ccc(C(=O)NCCCCCCC(=O)NO)cc1,1.18 µM (active)
16,Nc1ccn(C2CO[C@H](CO)O2)c(=O)n1 (stereo not given in full),inactive
17,C#C[C@]1(O)CC[C@@H]2[C@@H]3CCC4=CC(=O)CC[C@@H]4[C@H]3CC[C@@]21CC,inactive
18,C[C@]12CC[C@@H]3c4ccc(O)cc4CC[C@H]3[C@H]1CC[C@H]2O,6.62 µM (active)
19,CCCCC(=O)O[C@]1(C(=O)CO)[C@@H](C)C[C@H]2[C@@H]3CCC4=CC(=O)C=C[C@]4(C)[C@@]3(F)[C@@H](O)C[C@@]21C,inactive
20,OCCNC1CCCc2c1[nH]c1ccc(-c3ccccc3)cc21 (stereo not given),9.35 µM (active)

# — PubChem BioAssay (NCATS)
